Shown is part of a subset that was picked to be rich in hits.
AMA1 RON2 block – qHTS for Inhibitors of AMA1-RON; Towards Development of Antimalarial Drug Lead: Primary Screen | Potency, µM (doses to about 58.2 µM), hits mostly inhibitors | 0.2% of 360,000 active | AID 720542, 2013 | AlphaScreen AMA1-biotinylated RON2 peptide binding; further: nearly all actives have a fitted effect of over 45% in size
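AMA1 (3D7) with his tag at 25 nM final met compounds first, then biotinylated RON2 peptide at 25 nM; detection used donor plus acceptor beads, 10 µg/mL apiece, read by AlphaScreen after 30 min at room temperature.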
AmpC no deterg – qHTS Inhibitors of AmpC Beta-Lactamase (assay without detergent) | AID 485341, 2010 | AmpC nitrocefin hydrolysis, absorbance 480 nm, 0.0001% Triton | 0.52% of 330,000 active | P00811 | Potency, µM (highest dose often 57.1 µM), most hits filed as inhibitors; further: nearly all actives have a fitted effect of over 20% in size
Target sequence (P00811 whole entry, looked up): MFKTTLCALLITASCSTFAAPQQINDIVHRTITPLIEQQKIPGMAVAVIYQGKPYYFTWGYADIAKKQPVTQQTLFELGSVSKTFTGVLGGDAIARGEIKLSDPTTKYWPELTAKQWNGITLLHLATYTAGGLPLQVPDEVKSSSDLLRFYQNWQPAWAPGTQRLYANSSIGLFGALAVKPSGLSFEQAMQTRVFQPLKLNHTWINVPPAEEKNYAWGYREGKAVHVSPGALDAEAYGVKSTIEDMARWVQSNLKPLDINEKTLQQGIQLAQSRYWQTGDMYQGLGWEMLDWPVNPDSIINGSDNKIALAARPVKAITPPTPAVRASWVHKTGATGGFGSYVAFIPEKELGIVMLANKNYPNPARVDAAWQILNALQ
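AmpC (5.3 nM in the dispensed reagent) in 20 mM phosphate pH 7.0 with 0.01% (detergent screen) or 0.0001% Triton X-100 was preincubated with compounds for 15 min at room temperature. Nitrocefin was then added from an 800 uM solution, and hydrolysis was followed at 480 nm.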
Shiga inhibitor – A qHTS for Small Molecule Inhibitors of Shiga Toxin; Vero cells, Shiga toxin protein synthesis inhibition reporter; inhibition, % at 38.7 µM; 9.2% of 290,000 active; in the data active means inhibition mostly above about 28%, no sharp cut-off; inactive means mostly below about 43%
SARS PLP yeast – qHTS of Yeast-based Assay for SARS-CoV PLP; 0.19% of 330,000 active; S. cerevisiae expressing SARS-CoV PLpro, growth rescue; Potency, µM (titrated, usually from 32.9 µM), hits mostly activators; calls by dose curve; further: nearly all actives have a fitted effect of over 55% in size
Cycloheximide cs – Cycloheximide Counterscreen for Small Molecule Inhibitors of Shiga Toxin. max response, %. cell reporter, cycloheximide protein synthesis inhibition counterscreen. 12% of 300,000 active; in the data active means max response mostly above about 13%, no sharp cut-off; inactive means mostly below about 14%; further: read at 38.3 µM for the half of the compounds with a filed dose
AmpC detergent – qHTS Inhibitors of AmpC Beta-Lactamase (assay with detergent). P00811. Potency, µM (highest dose often 114 µM), actives largely listed as inhibitors. AmpC hydrolysis of nitrocefin, absorbance 480 nm, 0.01% Triton. 0.041% of 370,000 active. AID 485294, 2010; further: nearly all actives have a fitted effect of over 25% in size
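AmpC (5.3 nM in the dispensed reagent) in 20 mM phosphate pH 7.0 with 0.01% (detergent screen) or 0.0001% Triton X-100 was preincubated with compounds for 15 min at room temperature. Nitrocefin was then added from an 800 uM solution, and hydrolysis was followed at 480 nm.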
Of the large screens only hits and unclear results are named; the others gave an inactive call. Unless noted, the call rests on the fitted dose curve; in most records, active means well fitted curve in the direction sought with a large enough effect; inconclusive means small, poorly fitted or top-dose-only effect, or another doubt; inactive means no such curve, though single readings can be large; an effect the other way counts as inactive or inconclusive.

CCOC(=O)Cn1cnc2sc(C(=O)OC)c(C)c2c1=O	Shiga inhibitor 25
CCCC(C)(COC(N)=O)COC(=O)NC(C)C (stereo not drawn)	none
CSC(=NC1CCCCC1)NS(=O)(=O)c1ccccc1	none
CNC(=O)c1csc(-c2ccc(Cl)cc2)n1	Shiga inhibitor 47, Cycloheximide cs 38
COC(=O)c1ccc(N2CCOCC2)c(NC(=O)c2cc3ccccc3o2)c1	none (no result: AmpC no deterg, Shiga inhibitor, SARS PLP yeast, Cycloheximide cs, AmpC detergent)
CCCCn1c(=O)c2c(O)cc(=O)oc2c2ccccc21	none
O=C(Nc1ccc(Cl)cn1)c1cccc2c(Br)cccc12	AmpC no deterg 20µM
O=[N+]([O-])c1cccc(/C=N\N2CCN(c3ccc(Cl)cc3)CC2)c1	none
O=C(NCCc1ccccc1)c1ccc(Cn2c(=O)c3cccn3c3cccnc32)cc1	none (no result: AMA1 RON2 block, AmpC no deterg, Shiga inhibitor, SARS PLP yeast, Cycloheximide cs)
N/C(=N\OC(=O)c1ccc(Cl)c(Cl)c1)c1cccnc1	Cycloheximide cs 26
COc1ccccc1C(=O)OCC(=O)NC1CCCC1	Shiga inhibitor 64, Cycloheximide cs 61
CCN1CCCC(OC(=O)c2cc(-c3ccc(C)cc3)nc3ccccc23)C1 (stereo not drawn)	AMA1 RON2 block inconclusive
COc1cccc(C2Nc3ccccc3C(=O)N2O)c1O (stereo not drawn)	none
COc1ccc(NC(=O)CN2CCC(C)CC2)cc1	Shiga inhibitor 30, Cycloheximide cs 16
COc1ccc(OC)c(NC(=O)Nc2nc(CN)cs2)c1	none (no result: AmpC no deterg, Shiga inhibitor, SARS PLP yeast, Cycloheximide cs, AmpC detergent)
O=C(NCCNc1ccccc1[N+](=O)[O-])c1cc(F)c(F)cc1Cl	Shiga inhibitor 154, Cycloheximide cs 50
CCCOc1ccc(C(=O)NCC(c2cccs2)N(C)C)cc1OC (stereo not drawn)	none
Cc1ccc(-c2csc(NC(=O)/C=C/c3cccs3)n2)cc1C	none
CCn1c2ccccc2c2c3ncc4cccn4c3ccc21	Cycloheximide cs 16
N=C1c2c(cc(=O)n3c2[nH]c2ccccc23)CN1CCN1CCOCC1	none
O=c1[nH]cnc2cc(-c3ccccc3)sc12	Shiga inhibitor 118, Cycloheximide cs 48
O=C(CCC1N=C2c3ccccc3N=C(SCc3ccc(F)cc3)N2C1=O)NCc1ccco1 (stereo not drawn)	SARS PLP yeast inconclusive, Cycloheximide cs 19
O=C(COC(=O)c1cc2ccccc2cc1O)c1ccccc1	none
Cn1c(CN2CCCCC2)nc2cc(NC(=O)c3cccs3)ccc21	Shiga inhibitor 43, Cycloheximide cs 28
Cc1cc(/C=C2\SC(=O)N(C)C2=O)c(C)n1-c1ccc(O)cc1	Shiga inhibitor 51.0, Cycloheximide cs 34.1, AmpC detergent inconclusive
CNC(=O)COc1ncnc2sccc12	none
Cc1ccc(C)c(S(=O)(=O)Nc2cc(SCC(=O)O)c(O)c3ccccc23)c1	Cycloheximide cs 13.7, AmpC detergent inconclusive
Cc1cc(/C=N/NC(=O)Cn2c3ccccc3c(=O)c3ccccc32)c(C)n1-c1ccccc1	none
O=C(Nc1cc2c(cc1Cl)OCCCO2)c1ccccc1	Shiga inhibitor 99, Cycloheximide cs 31
Cn1cc(C(=O)NCc2ccc(F)cc2)c(=O)c2cc(S(=O)(=O)N3CCCCC3)ccc21	none
COC(=O)Oc1ccc(/C=C/C(=O)OC(C)C)cc1OC(=O)OC	Cycloheximide cs 30
COc1cc(NC(=O)CNc2ccc(Cl)c(S(=O)(=O)N3CCOCC3)c2)cc(OC)c1	none (no result: Shiga inhibitor, Cycloheximide cs)
COc1ccc(CNC(=O)c2ccc(Cn3cc(Br)cn3)o2)cc1	none
Cc1cccc(C)c1NC(=S)/C(=C(\[O-])c1cccs1)[n+]1ccccc1	none
Cc1c(C)n(C)c2ccc(C(=O)NCCCN3CCCCC3C)cc12 (stereo not drawn)	none
Cc1ccc(OCCn2cnc3sc(C(N)=O)c(C)c3c2=O)cc1	none (no result: AMA1 RON2 block)
Cc1ccccc1C(=O)Nc1ccccn1	Shiga inhibitor 56.9, Cycloheximide cs 32.0 (no result: AmpC no deterg, SARS PLP yeast)
Cc1cc(=O)oc2cc(NC(=O)c3ccccc3C(=O)O)ccc12	Cycloheximide cs 21.8
O=C1CC(c2cccs2)Sc2nc3ccccc3n21 (stereo not drawn)	Shiga inhibitor 106, Cycloheximide cs 45
